Consider eight molecules from PubChem BioAssay (Tox21).

Values without a mark were called inactive. Results filed as inconclusive are left out. The source made the active and inactive calls. Unless noted, calls come from the whole dose curve.

Assay [1] can be described thus: Nuclear factor erythroid 2-related factor 2/antioxidant responsive element (Nrf2/ARE) small molecule agonists: qHTS cell viability counter screen in human keratinocytes (AID 1919968; active = well fitted curve in the direction sought with a large enough effect in the repeat runs; an effect the other way counts as inactive or inconclusive; note: nearly all actives have a fitted effect of over 55% in size; note: potency is the fitted concentration of half-maximal effect). In outline: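 Viability counter-screen: KeratinoSens reporter cells, DMSO-delivered compounds, 23 h at 37 C, CellTiter-Fluor fluorescence.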
Background: Quantitative high-throughput screening tests each substance at several concentrations.

The nature of assay [2]: Nuclear factor erythroid 2-related factor 2/antioxidant responsive element (Nrf2/ARE) small molecule agonists: luciferase reporter gene qHTS assay in human keratinocytes (AID 1919969). Note: nearly all actives have a fitted effect of over 35% in size. Note: potency is the fitted concentration of half-maximal effect. Background: Reporter assays use an easily measured gene product as a stand-in for the process of interest.
Assay [3] has as its target Gonadotropin-releasing hormone receptor (Homo sapiens) (UniProt P30968). Nature of the assay: Human gonadotropin-releasing hormone receptor (GnRHR) small molecule agonists, calcium flux assay in GnRHR-HEK293 cells (AID 1920063). Note: nearly all actives have a fitted effect of over 35% in size. In short, it runs like this: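 Tox21-format agonist screen using human GnRHR-expressing HEK293 cells and a fluorescent calcium dye; kinetic 3-min fluorescence reading after compound addition, 15-point concentration series run in triplicate.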

For assay [4], the target named is KiSS-1 receptor (Homo sapiens) (UniProt Q969F8). Nature of the assay: Human kisspeptin (KISS1R) small molecule agonists, calcium flux assay in KISS1R-HEK293 cells (AID 1920064; active = well fitted curve in the direction sought with a large enough effect in the repeat runs; an effect the other way counts as inactive or inconclusive). In short, it runs like this: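 Intracellular calcium mobilization in KISS1R-HEK293 cells was recorded by fluorescence (Ex/Em 480/540) for 3 min following compound addition to cells pre-loaded 1 h with calcium dye.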
KiSS-1 receptor (Homo sapiens), sequence (Q969F8 whole entry, looked up): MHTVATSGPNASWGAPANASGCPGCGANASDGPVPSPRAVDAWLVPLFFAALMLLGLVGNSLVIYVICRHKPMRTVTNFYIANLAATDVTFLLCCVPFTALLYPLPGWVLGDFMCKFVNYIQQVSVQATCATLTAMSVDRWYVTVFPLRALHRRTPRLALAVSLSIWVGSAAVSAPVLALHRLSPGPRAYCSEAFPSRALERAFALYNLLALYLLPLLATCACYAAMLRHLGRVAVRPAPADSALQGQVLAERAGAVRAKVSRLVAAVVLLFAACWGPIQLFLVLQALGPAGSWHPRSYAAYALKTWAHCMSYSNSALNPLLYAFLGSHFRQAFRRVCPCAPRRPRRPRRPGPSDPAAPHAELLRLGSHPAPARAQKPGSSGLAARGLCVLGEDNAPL
(A change in cytosolic calcium serves as a functional read-out for many receptors and channels.)

A short description of assay [5]: G protein-coupled receptor (GPCR) small molecule agonists, calcium flux assay: HEK293 wild type cell line counter screen (AID 1920065). In short, it runs like this: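 In this agonist-mode screen, ATP is the positive control and DMSO the vehicle. Cells grow 18 h before a 1 h dye incubation at 37 C; signal is taken at Ex/Em 480/540 over 3 min.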
A short description of assay [6]: p53 small molecule agonists, cell-based qHTS assay with rat liver microsomes (AID 1963578). In short, it runs like this:
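Rat liver microsome activation: microsomes 0.5 mg/mL, NADPH 0.5 mg/mL final; p53RE-bla cells, 16 h 37 C; LiveBLAzer readout, 2 h RT dark.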

Assay [7] is described as follows: p53 small molecule agonists, cell-based qHTS assay: qHTS cell viability counter screen (AID 1963581). Note: nearly all actives have a fitted effect of over 45% in size. In short, it runs like this: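 Compounds are pinned onto HCT-116 p53RE-bla cells and left 16 h at 37 C. Following the reporter FRET read, ATP is quantified by CellTiter-Glo luminescence after 30 min at room temperature.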
A short description of assay [8]: p53 small molecule agonists, cell-based qHTS assay (AID 1963582; active = well fitted activation curve with a large enough effect in the signal ratio in the repeat runs, not every such curve was filed as active; the % refers to the signal ratio). In outline: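 Agonist activity was scored from beta-lactamase FRET fluorescence in p53RE-bla cells treated 16 h at 37 C with compounds in DMSO, substrate incubation being 2 h at room temperature.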
Assay [9] concerns the target 5-hydroxytryptamine receptor 2A (Homo sapiens) (UniProt P28223). Nature of the assay: 5-hydroxytryptamine receptor 2A (HTR2A) small molecule agonists, cell-based qHTS assay (AID 1963587). Note: nearly all actives have a fitted effect of over 30% in size. Note: potency is the fitted concentration of half-maximal effect. In short, it runs like this:
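Kinetic calcium-flux fluorescence (2 min, 1 sec intervals) after compound addition in agonist mode. HTR2A-CHO cells were cultured 18 h, then dye-loaded 1 h at 37 C.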

Assay [10] addresses Muscarinic acetylcholine receptor M1 (Homo sapiens) (UniProt P11229). Kind of assay: Cholinergic receptor muscarinic 1 (CHRM1) small molecule antagonists, cell-based qHTS assay (AID 1963588). Note: nearly all actives have a fitted effect of over 40% in size. In short, it runs like this: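 CHRM1-CHO calcium-flux assay, antagonist mode. Cells were seeded 18 h, dye-loaded 1 h at 37 C and given compound for 5 min at RT, then acetylcholine was added at 50nM. FDSS fluorescence was read 3 min; 15 concentrations, three runs.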

Assay [11] shares this target. Kind of assay: Cholinergic receptor muscarinic 1 (CHRM1) small molecule agonists, cell-based qHTS assay (AID 1963589). Note: nearly all actives have a fitted effect of over 35% in size. In short, it runs like this:
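Stable CHRM1-CHO cells (human receptor) were incubated 18 h, dye-loaded for 1 h at 37 C and exposed to test compounds for agonist activity, with calcium-dependent fluorescence followed kinetically.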

In assay [12] the target is Beta-2 adrenergic receptor (Homo sapiens) (UniProt P07550). Nature of the assay: Adrenergic beta2 receptor (ADRB2) small molecule antagonists, cell-based qHTS assay (AID 1963592). Note: series mostly up to about 92 µM; nearly all actives have a fitted effect of over 50% in size. In short, it runs like this:
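Cells (CHO, stable ADRB2 overexpression) incubated 18-20hr at 37C; compounds added from DMSO; agonist mix (1nM isoproterenol, 100uM IBMX, 25uM Ro-20-1724) added; 0.5hr RT; d2-cAMP and anti-cAMP-cryptate added; 1hr RT; 665/615 nm read.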

For assay [13] the target is unchanged. Nature of the assay: Adrenergic beta2 receptor (ADRB2) small molecule agonists, cell-based qHTS assay (AID 1963593).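 Note: CHO cells stably overexpressing human ADRB2.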 In short, it runs like this: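 CHO cells stably over-expressing ADRB2 were plated overnight at 37C, then dosed with compounds plus a stimulation mix containing 100uM IBMX and 25uM Ro-20-1724 for 0.5hr at room temperature. cAMP was measured by HTRF competition, 1hr.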

Assay [14] has as its target D(2) dopamine receptor (Homo sapiens) (UniProt P14416). Nature of the assay: Dopamine D2 receptor (DRD2) small molecule agonists, cell-based qHTS assay (AID 1963594). Note: nearly all actives have a fitted effect of over 35% in size. In short, it runs like this: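 cAMP accumulation in DRD2-HEK293 cells measured by HTRF after 1 h detection; compounds added 10 min before NKH477 (200nM […]) forskolin-analogue stimulation, 30 min at room temperature, with Ro20-1724 present at 0.1 mM final.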

Assay [15] shares this target. Nature of the assay: Dopamine D2 receptor (DRD2) small molecule antagonists, cell-based qHTS assay (AID 1963595; active = well fitted inhibition curve with a large enough effect in the signal ratio in the repeat runs, with a control signal flat; the % refers to the signal ratio). In outline:
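HEK293 cells stably expressing DRD2, preincubated with 0.1 mM Ro20-1724 and compounds 10 min, were stimulated with 200 nM NKH477 plus 12 nM quinpirole for 30 min at room temperature; cAMP measured by HTRF (665/620 nm).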

The nature of assay [16]: p53 small molecule agonists, cell-based qHTS assay with human liver microsomes: qHTS cell viability counter screen (AID 1963579). Note: nearly all actives have a fitted effect of over 45% in size. In short, it runs like this: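 Luminescent CellTiter-Glo read-out, 30 min at room temperature, gauged cytotoxicity in p53RE-bla cells exposed 16 h at 37 C to DMSO-dissolved compounds with metabolic activation by human liver microsomes and NADPH, each 0.5 mg/mL final.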

Assay [17] in a line: p53 small molecule agonists, cell-based qHTS assay with rat liver microsomes: qHTS cell viability counter screen (AID 1963580). Note: nearly all actives have a fitted effect of over 45% in size. In short, it runs like this:
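HCT-116 p53RE-bla, 4,000 cells/well, 5 h pre-incubation; cpd + rat liver microsomes 0.5 mg/mL + NADPH 0.5 mg/mL (final); 16 h, 37 C; CellTiter-Glo, 30 min RT; luminescence.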

The target of assay [18] is 5-hydroxytryptamine receptor 2A (Homo sapiens) (UniProt P28223). Nature of the assay: 5-hydroxytryptamine receptor 2A (HTR2A) small molecule antagonists, cell-based qHTS assay (AID 1963586). Note: nearly all actives have a fitted effect of over 45% in size. In outline:
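Antagonist-mode intracellular calcium assay: DOI (4 nM) added after 5 min compound pre-incubation at room temperature to dye-loaded HTR2A-CHO cells. Fluorescence followed for 3 min, sampled every second.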

Assay [19] is described as follows: cAMP Responsive Elements (CRE) small molecule agonists, cell-based qHTS assay (AID 1963590). In short, it runs like this:
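FRET-based beta-lactamase readout (LiveBLAzer B/G, 2 h RT) quantified CRE activation in HEK 293T CRE-bla cells after 3 h treatment with DMSO-dissolved compounds.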

Assay [20] is described as follows: cAMP Responsive Elements (CRE) small molecule antagonists, cell-based qHTS assay (AID 1963591; active = well fitted inhibition curve with a large enough effect in the signal ratio in the repeat runs, not every such curve was filed as active; the % refers to the signal ratio). In short, it runs like this: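 qHTS in CRE-bla HEK 293T cells: compound in DMSO, then 0.25 uM NKH477 (final), 3 h at 37 °C/5% CO2; beta-lactamase FRET read-out after 2 h substrate incubation.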

5-hydroxytryptamine receptor 2A (Homo sapiens), sequence (P28223 whole entry, looked up): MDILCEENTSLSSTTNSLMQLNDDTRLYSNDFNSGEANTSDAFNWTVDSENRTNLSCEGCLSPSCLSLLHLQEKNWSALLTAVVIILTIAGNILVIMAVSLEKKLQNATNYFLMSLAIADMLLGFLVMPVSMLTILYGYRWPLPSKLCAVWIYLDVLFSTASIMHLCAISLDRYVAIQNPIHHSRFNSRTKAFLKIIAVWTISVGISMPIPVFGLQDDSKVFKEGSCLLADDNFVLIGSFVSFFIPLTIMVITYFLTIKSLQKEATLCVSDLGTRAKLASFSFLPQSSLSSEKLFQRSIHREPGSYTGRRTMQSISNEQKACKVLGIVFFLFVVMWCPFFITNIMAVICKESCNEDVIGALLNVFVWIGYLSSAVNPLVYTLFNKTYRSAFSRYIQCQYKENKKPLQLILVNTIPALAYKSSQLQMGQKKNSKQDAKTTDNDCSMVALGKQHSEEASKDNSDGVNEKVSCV
D(2) dopamine receptor (Homo sapiens), sequence (P14416 whole entry, looked up): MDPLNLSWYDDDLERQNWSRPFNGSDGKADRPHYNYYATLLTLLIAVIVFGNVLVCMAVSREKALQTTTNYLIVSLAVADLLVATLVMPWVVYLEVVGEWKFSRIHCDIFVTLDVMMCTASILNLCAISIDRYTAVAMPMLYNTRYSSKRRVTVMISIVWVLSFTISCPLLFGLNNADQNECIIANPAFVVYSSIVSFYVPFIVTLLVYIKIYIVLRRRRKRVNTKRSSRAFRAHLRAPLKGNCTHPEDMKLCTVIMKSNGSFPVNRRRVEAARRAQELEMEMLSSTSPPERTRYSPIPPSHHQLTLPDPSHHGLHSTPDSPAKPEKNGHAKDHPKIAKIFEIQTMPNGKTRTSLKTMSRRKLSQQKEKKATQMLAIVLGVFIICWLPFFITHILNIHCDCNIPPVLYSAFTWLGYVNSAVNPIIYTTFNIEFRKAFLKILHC
Beta-2 adrenergic receptor (Homo sapiens), sequence (P07550 whole entry, looked up): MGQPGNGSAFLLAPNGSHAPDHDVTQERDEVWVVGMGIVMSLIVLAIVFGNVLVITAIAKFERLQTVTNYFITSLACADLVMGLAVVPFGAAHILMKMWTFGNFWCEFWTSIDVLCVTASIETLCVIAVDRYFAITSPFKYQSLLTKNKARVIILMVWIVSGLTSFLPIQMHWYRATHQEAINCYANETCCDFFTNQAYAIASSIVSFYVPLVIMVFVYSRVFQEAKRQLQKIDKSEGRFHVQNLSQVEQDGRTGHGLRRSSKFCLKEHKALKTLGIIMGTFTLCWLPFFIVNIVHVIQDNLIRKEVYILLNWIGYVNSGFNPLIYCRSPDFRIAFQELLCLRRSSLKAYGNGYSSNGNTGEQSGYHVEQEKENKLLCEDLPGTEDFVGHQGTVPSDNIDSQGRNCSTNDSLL
Gonadotropin-releasing hormone receptor (Homo sapiens), sequence (P30968 whole entry, looked up): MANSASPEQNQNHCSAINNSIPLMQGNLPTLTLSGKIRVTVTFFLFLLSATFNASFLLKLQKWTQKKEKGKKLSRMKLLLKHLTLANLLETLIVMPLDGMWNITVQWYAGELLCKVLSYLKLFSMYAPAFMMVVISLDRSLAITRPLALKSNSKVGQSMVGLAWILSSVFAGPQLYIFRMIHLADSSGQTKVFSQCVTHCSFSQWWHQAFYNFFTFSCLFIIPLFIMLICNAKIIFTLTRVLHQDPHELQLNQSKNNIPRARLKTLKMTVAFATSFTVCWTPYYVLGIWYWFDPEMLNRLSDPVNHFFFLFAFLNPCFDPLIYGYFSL
Muscarinic acetylcholine receptor M1 (Homo sapiens), sequence (P11229 whole entry, looked up): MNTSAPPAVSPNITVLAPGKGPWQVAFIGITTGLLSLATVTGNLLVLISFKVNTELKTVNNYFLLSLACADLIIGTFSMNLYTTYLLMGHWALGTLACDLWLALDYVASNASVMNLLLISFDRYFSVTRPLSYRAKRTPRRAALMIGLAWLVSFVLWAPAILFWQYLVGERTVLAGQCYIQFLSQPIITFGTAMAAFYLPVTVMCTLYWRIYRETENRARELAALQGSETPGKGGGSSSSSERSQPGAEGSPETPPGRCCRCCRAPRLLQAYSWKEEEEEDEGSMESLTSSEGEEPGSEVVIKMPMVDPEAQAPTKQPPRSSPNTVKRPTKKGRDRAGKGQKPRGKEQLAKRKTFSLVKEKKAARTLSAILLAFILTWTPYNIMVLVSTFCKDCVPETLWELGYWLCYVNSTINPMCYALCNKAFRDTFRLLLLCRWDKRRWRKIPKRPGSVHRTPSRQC

As for `CCCCN(CCN(CCCC)C(=O)N1CCOCC1)C(=O)N1CCOCC1`, the Potency in [1] is 29.8 µM (active); in [2], 21.1 µM (active). Moreover, the Potency result in [3], in assay [4], in assay [5], in assay [6], in assay [7] and in assay [8] was “inactive” in each case. Besides, the Potency result in assay [9], in [10], in assay [11], in [12], in assay [13] and in [14] was “inactive” in each case. The Potency result in [15] was “inactive”.
Consider `OCCCS`, for which the Potency result in [1], in assay [2], in [3], in assay [4], in assay [5] and in assay [6] was “inactive” each time. The Potency result in assay [16], in assay [17], in assay [7], in assay [8], in [18] and in [9] was “inactive” in each case. Also, the Potency entry in assay [10], in assay [11], in assay [19], in [20], in assay [12] and in assay [13] was “inactive” in each case. The Potency result in assay [14] was “inactive”.
Turning to `Nc1ccc(N)c2ccccc12`, the Potency was 27.3 µM (active) in assay [1], 7.69 µM (active) in [2] and 7.75 µM (active) in assay [9]. Further, the Potency entry in assay [3], in [4], in assay [5], in assay [6], in [8] and in [10] was “inactive” throughout. The Potency entry in assay [11], in assay [20] and in assay [15] was “inactive” in each case.
Consider `Cc1ccc(O)c(C(=O)c2ccccc2)c1`, for which the Potency entry in assay [1], in [2], in assay [3], in assay [4], in assay [5] and in [17] was “inactive” throughout. The Potency entry in [7], in [8], in assay [18], in assay [9], in [10] and in assay [11] was “inactive” each time. Moreover, the Potency result in assay [12], in assay [13], in assay [14] and in [15] was “inactive” throughout.
On to `CCCCC(CC)COP(=O)(O)O` (centres undefined), for which the Potency result in [1], in [2], in assay [3], in [4], in [5] and in [16] was “inactive” throughout. Also, the Potency result in [17], in assay [7], in assay [18], in [9], in assay [10] and in assay [11] was “inactive” each time. The Potency result in assay [20], in assay [12], in assay [14] and in assay [15] was “inactive” in each case.
With `CCCCC(CC)COC(=O)CCCCC(=O)OCc1ccccc1` (centres undefined), the Potency entry in assay [1], in [2], in [3], in [4], in assay [5] and in [6] was “inactive” each time. In addition, the Potency result in assay [16], in [17], in assay [7], in [8], in [18] and in [9] was “inactive” in each case. The Potency entry in assay [10], in assay [11], in [19], in assay [20], in assay [12] and in assay [13] was “inactive” each time. Besides, the Potency result in assay [14] and in assay [15] was “inactive” in each case.
Consider `O=C1c2ccccc2-c2ccccc21`, for which the Potency entry in assay [1], in assay [2], in assay [3], in assay [4], in [5] and in assay [16] was “inactive” in each case. In addition, the Potency result in assay [17], in assay [7], in assay [8], in assay [18], in assay [9] and in assay [10] was “inactive” each time. Moreover, the Potency result in assay [11], in [19], in [20], in assay [12], in assay [14] and in assay [15] was “inactive” each time.
`C=C(C)C1CCC(C)(O)CC1` (centres undefined): the Potency result in assay [1], in [2], in [3], in [4], in assay [5] and in [6] was “inactive” in each case. Also, the Potency entry in [16], in assay [17], in [7], in assay [8], in [18] and in assay [9] was “inactive” each time. Moreover, the Potency result in [10], in assay [11], in assay [19], in assay [20], in assay [12] and in assay [13] was “inactive” throughout.
